Drawing on ChEMBL document CHEMBL1961873, “Compounds: GSK PKIS; Assays: Nanosyn kinase panel” (2012), this text covers inhibition for six compounds.

Assay [1] concerns the target Rho-associated protein kinase 1 (Homo sapiens) (UniProt Q13464). To be noted: at 1 µM.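 Also: reported values are mean percent inhibition of ROCK1.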
Assay [2] has as its target Rho-associated protein kinase 2 (Homo sapiens) (UniProt O75116). Conditions: at 0.1 µM.
The target is the same in assay [3]. Conditions: at 1 µM.
Assay [4] deals with Ribosomal protein S6 kinase alpha-1 (Homo sapiens) (UniProt Q15418). To be noted: at 0.1 µM.
Chain of Ribosomal protein S6 kinase alpha-1 (Homo sapiens) (Q15418 whole entry): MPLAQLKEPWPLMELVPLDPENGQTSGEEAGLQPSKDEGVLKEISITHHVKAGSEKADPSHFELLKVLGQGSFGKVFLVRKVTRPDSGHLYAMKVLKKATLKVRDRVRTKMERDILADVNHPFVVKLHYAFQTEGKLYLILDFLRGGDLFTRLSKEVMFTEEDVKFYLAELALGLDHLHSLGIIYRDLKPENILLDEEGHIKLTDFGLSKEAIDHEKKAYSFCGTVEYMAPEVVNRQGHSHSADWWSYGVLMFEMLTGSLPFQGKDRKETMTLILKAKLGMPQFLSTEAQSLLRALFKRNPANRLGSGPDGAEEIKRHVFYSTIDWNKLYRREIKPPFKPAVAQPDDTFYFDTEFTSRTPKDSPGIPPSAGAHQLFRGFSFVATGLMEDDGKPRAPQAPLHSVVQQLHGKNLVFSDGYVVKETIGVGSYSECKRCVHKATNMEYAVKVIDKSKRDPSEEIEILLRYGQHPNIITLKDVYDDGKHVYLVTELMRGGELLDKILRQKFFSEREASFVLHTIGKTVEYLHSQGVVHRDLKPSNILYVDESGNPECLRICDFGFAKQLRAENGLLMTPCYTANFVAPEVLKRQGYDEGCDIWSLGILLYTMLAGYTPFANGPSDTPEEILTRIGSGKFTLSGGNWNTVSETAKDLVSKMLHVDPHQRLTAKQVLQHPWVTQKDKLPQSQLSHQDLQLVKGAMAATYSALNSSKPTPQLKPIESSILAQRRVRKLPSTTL
Assay [5] shares this target. To be noted: at 1 µM.
In assay [6] the target is Ribosomal protein S6 kinase alpha-3 (Homo sapiens) (UniProt P51812). Conditions: at 0.1 µM.
Chain of Ribosomal protein S6 kinase alpha-3 (Homo sapiens) (P51812 whole entry): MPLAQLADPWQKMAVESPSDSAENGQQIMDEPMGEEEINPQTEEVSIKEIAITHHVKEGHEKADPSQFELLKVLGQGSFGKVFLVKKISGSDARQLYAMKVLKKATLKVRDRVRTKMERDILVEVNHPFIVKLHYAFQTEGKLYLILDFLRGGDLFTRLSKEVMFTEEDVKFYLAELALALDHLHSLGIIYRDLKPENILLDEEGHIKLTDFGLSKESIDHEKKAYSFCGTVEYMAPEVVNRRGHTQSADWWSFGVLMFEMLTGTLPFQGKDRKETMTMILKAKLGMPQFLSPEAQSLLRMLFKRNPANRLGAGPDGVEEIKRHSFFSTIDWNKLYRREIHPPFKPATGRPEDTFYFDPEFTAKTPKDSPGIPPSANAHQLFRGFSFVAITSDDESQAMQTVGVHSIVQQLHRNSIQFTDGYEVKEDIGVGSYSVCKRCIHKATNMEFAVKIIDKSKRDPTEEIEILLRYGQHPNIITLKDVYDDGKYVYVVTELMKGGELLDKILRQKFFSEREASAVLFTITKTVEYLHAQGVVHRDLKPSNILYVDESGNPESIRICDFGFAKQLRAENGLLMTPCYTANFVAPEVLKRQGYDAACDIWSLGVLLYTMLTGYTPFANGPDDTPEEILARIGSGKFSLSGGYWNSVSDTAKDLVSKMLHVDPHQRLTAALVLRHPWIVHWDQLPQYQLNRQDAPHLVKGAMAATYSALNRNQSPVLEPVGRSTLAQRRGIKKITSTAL
Assay [7] has the same target. To be noted: at 1 µM.
Assay [8] deals with Ribosomal protein S6 kinase alpha-2 (Homo sapiens) (UniProt Q15349). Conditions: at 0.1 µM.
Chain of Ribosomal protein S6 kinase alpha-2 (Homo sapiens) (Q15349 whole entry): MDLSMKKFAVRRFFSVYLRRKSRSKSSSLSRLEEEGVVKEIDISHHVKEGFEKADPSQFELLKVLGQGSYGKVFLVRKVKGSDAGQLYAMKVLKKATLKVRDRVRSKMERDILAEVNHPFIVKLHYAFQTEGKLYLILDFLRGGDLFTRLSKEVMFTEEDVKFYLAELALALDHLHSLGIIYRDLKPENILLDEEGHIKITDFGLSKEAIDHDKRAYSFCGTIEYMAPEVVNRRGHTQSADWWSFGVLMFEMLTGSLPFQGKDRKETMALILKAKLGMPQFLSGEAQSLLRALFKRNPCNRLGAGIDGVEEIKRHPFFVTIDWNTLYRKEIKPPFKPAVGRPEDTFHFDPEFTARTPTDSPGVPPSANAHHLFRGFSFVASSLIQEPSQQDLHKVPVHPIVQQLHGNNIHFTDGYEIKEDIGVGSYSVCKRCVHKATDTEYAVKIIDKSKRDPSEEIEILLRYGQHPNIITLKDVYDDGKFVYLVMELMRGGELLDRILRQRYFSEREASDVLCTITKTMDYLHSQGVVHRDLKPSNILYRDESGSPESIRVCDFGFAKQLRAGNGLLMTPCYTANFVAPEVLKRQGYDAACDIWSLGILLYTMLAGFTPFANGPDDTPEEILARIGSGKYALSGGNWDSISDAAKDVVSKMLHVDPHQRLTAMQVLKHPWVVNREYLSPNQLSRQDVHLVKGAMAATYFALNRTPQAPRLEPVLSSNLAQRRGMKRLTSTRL
Assay [9] has the same target. Conditions: at 1 µM.
The target in assay [10] is Ribosomal protein S6 kinase alpha-6 (Homo sapiens) (UniProt Q9UK32). Conditions: at 0.1 µM.
Chain of Ribosomal protein S6 kinase alpha-6 (Homo sapiens) (Q9UK32 whole entry): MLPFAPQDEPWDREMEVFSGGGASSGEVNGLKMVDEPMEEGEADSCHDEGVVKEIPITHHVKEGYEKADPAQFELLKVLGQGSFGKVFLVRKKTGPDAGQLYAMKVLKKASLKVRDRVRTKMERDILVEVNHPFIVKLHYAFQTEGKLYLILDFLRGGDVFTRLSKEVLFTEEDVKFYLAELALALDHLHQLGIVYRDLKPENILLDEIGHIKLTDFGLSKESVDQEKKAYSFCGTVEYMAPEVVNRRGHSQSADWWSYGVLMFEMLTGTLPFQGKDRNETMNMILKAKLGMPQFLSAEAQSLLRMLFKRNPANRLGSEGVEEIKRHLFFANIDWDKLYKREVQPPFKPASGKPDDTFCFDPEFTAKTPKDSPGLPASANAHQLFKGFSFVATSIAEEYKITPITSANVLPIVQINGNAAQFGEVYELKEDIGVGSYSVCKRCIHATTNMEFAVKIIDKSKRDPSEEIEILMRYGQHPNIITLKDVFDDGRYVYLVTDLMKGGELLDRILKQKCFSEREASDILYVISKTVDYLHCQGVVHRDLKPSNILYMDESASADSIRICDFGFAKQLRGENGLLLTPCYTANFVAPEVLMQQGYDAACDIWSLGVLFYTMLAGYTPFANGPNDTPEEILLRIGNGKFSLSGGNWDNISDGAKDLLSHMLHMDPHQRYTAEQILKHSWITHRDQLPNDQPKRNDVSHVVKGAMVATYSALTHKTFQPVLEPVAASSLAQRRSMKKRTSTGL
Assay [11] shares this target. Conditions: at 1 µM.
Assay [12] concerns the target T1, Serine/threonine-protein kinase Sgk1 (Homo sapiens) (UniProt O00141).
T1 sequence (whole entry): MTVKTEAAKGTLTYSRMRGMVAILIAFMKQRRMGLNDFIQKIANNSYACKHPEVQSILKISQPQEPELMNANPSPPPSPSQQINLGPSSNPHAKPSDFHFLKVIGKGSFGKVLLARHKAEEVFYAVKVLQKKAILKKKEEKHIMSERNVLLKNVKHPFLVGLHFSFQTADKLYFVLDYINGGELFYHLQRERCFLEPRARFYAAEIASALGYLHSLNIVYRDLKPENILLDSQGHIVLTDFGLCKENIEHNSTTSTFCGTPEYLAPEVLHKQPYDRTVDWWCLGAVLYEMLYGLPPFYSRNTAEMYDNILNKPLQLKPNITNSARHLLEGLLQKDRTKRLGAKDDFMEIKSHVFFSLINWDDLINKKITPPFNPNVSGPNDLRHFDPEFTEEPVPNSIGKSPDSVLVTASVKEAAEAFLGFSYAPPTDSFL
Conditions: at 0.1 µM.

For assay [13], the target named is T1, Serine/threonine-protein kinase Sgk1 (Homo sapiens). To be noted: at 1 µM.
In assay [14] the target is T2, Serine/threonine-protein kinase Sgk2 (Homo sapiens) (UniProt Q9HBY8).
T2 sequence (whole entry): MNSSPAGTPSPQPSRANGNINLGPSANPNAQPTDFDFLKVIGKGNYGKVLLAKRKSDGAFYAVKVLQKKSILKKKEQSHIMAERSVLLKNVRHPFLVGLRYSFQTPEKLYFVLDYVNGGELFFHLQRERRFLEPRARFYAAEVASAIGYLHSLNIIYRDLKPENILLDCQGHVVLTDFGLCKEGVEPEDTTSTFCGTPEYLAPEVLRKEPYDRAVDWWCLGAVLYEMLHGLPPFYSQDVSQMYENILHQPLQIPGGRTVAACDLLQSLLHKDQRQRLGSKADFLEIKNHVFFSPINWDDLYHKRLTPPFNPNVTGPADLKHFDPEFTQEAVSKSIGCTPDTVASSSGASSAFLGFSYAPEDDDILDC
Conditions: at 0.1 µM.

Assay [15] addresses T2, Serine/threonine-protein kinase Sgk2 (Homo sapiens). Conditions: at 1 µM.
The target of assay [16] is T3, Serine/threonine-protein kinase Sgk3 (Homo sapiens) (UniProt Q96BR1).
T3 sequence (whole entry): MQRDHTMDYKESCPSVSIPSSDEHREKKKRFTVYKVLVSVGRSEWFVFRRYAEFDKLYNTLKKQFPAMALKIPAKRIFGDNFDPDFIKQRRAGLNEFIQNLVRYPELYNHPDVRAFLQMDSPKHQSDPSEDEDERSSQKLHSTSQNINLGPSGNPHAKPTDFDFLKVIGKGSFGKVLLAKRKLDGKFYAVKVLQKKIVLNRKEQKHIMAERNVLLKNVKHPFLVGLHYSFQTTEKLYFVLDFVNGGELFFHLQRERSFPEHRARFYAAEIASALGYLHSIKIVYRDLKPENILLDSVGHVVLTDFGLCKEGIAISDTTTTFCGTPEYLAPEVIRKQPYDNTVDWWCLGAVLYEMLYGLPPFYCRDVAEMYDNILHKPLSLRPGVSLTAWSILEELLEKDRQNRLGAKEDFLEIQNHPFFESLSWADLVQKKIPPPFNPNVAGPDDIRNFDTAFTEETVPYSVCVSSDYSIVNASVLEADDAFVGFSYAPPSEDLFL
To be noted: at 0.1 µM.

The target in assay [17] is T3, Serine/threonine-protein kinase Sgk3 (Homo sapiens). Conditions: at 1 µM.
Assay [18] has as its target 5'-AMP-activated protein kinase catalytic subunit alpha-1 (Homo sapiens) (UniProt Q13131). To be noted: at 0.1 µM.
Assay [19] has the same target. Conditions: at 1 µM.
Assay [20] deals with 5'-AMP-activated protein kinase catalytic subunit alpha-2 (Homo sapiens) (UniProt P54646). Conditions: at 0.1 µM.

Chain of Rho-associated protein kinase 1 (Homo sapiens) (Q13464 2-1354 limits assumed): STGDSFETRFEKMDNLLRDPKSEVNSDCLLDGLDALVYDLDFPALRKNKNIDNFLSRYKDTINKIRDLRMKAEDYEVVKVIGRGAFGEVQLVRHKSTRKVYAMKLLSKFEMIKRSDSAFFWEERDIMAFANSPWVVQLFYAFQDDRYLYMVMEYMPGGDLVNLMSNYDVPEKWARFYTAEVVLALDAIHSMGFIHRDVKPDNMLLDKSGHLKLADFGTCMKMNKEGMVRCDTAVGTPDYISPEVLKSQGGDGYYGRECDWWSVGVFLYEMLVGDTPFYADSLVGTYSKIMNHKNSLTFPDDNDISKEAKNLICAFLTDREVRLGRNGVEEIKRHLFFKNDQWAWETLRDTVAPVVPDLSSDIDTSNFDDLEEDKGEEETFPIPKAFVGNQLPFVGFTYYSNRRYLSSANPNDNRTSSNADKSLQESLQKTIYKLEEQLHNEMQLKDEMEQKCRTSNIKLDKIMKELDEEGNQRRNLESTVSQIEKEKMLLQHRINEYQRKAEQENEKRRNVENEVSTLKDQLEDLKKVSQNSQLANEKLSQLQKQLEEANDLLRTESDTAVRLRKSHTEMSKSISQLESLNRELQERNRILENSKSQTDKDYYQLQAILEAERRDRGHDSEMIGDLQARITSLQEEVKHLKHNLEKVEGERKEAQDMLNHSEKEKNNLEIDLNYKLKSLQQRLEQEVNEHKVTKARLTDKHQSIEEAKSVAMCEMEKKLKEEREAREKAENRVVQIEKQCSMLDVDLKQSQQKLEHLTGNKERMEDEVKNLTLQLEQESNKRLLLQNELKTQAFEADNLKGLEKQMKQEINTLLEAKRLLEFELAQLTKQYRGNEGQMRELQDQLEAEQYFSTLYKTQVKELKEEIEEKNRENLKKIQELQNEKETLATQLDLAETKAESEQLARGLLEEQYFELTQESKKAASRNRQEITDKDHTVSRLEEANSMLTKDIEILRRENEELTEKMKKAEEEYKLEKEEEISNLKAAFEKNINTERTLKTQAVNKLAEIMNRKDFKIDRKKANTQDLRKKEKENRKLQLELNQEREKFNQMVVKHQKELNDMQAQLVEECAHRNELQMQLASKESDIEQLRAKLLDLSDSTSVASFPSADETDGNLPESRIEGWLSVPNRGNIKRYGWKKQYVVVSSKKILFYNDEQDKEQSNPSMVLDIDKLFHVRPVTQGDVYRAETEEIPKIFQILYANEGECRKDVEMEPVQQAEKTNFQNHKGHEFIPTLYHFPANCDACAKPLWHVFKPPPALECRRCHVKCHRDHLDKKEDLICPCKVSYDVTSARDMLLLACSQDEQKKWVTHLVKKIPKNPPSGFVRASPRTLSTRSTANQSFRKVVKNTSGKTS
Chain of 5'-AMP-activated protein kinase catalytic subunit alpha-1 (Homo sapiens) (Q13131 whole entry, looked up): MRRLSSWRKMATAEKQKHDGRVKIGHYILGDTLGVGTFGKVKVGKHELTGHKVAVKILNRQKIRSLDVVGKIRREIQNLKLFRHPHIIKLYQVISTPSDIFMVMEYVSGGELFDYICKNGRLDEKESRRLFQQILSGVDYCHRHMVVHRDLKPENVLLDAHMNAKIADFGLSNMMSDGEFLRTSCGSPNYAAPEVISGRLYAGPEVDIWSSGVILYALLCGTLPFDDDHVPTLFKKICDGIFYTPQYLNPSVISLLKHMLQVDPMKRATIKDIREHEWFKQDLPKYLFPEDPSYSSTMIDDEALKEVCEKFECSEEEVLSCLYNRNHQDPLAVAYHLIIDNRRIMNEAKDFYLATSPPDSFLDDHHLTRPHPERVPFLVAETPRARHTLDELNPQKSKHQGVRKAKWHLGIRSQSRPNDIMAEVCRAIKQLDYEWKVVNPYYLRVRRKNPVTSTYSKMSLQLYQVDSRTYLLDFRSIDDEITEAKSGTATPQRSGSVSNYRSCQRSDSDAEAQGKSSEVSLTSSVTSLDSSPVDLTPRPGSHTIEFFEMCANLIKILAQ

One may read the inhibition as the relative decrease from the control value, in per cent. For the compound `CN(C)c1cc2c(Nc3ccc4nc(Cc5ccccc5)[nH]c4c3)ncnc2cn1`, the inhibition in [1] is 2.36%; in assay [2] it was 3.17%; in [3], 5.65%; in assay [4], 2.97%; in [5], 4.02%; in [6] it was 2.23%. The inhibition in assay [7] was 2.55%; in assay [8], 2.08%; in assay [9] it was 3.2%; in assay [10], 2.02%; in assay [11], 3.9%; in assay [12], 3.83%. Moreover, the inhibition was found to be 2.79% in [13]; 2.52% in [14]; 6.52% in assay [15]; 3.71% in assay [16]; 4.16% in assay [17]; 4.31% in assay [18]. For the same compound, the inhibition in assay [19] is 3.22%; in [20], 4.92%.

`O=C(Nc1n[nH]c2nc(-c3ccco3)c(Br)cc12)C1CC1`: the inhibition in assay [1] was 0.97%; in assay [2], 0.99%; in [3] it was -0.88%; in assay [4], 1.12%; in assay [5], -0.1%; in [6], 0.52%. In addition, the inhibition in assay [7] is -0.3%; in assay [8] it was 1.97%; in assay [9], 2.85%; in [10], 0.15%; in assay [11], 2.56%; in [12], 3.35%. Also, the inhibition in [13] was 3.09%; in [14] it was 0.84%; in assay [15], -4.73%; in assay [16], 2.77%; in assay [17] it was 3.45%; in assay [18], 3.65%. For the same compound, the inhibition in assay [19] turned out to be 3.4%; in assay [20], 1.15%.

Turning to `COc1cc(C=NNc2ncnc3c2cnn3-c2ccccc2)ccc1O`, the inhibition in assay [1] amounted to 3.41%; in [2], 1.64%; in assay [3] it was 8.94%; in [4], 1.65%; in [5], 7.83%; in assay [6] it was 1.16%. Further, the inhibition in assay [7] stood at 6.18%; in assay [8], 2.26%; in [9] it was 7.02%; in assay [10] it was 0.33%; in assay [11], 6.36%; in assay [12] it was 4.35%. Further, the inhibition is 12.3% in assay [13]; 1.73% in assay [14]; 12.3% in assay [15]; 1.97% in assay [16]; 1.32% in assay [17]; 2.74% in assay [18]. The inhibition was found to be 4.76% in assay [19] and 0.75% in [20].

In the case of `CS(=O)(=O)CCNCc1ccc(-c2ccc3ncnc(Nc4ccc(OCc5cccc(F)c5)c(C(F)(F)F)c4)c3c2)o1`, the inhibition worked out at 1.61% in assay [1]; 3.57% in [2]; 4.82% in assay [3]; 2.12% in [4]; 2.08% in assay [5]; 1.34% in assay [6]. Besides, the inhibition in [7] is 1.93%; in [8], 2.39%; in assay [9] it was 2.88%; in [10], 1.6%; in assay [11], 0.81%; in [12], 3.21%. Moreover, the inhibition in assay [13] came to 3.35%; in assay [14], 1.66%; in assay [15], 2.48%; in [16] it was 3.28%; in assay [17], 4.67%; in assay [18] it was 2.01%. Besides, the inhibition worked out at 3.32% in assay [19] and 3.2% in assay [20].

For the compound `Cc1nn(C)c2cc(N(C)c3ccnc(Nc4cccc(S(N)(=O)=O)c4)n3)ccc12`, the inhibition stood at 2.24% in [1]; 2.09% in assay [2]; 3.32% in [3]; 1.77% in assay [4]; 3.73% in assay [5]; 1.39% in assay [6]. Further, the inhibition in assay [7] came to 6.38%; in assay [8] it was 2.93%; in assay [9], 4.46%; in assay [10], 2.03%; in [11], 6.01%; in assay [12], 3.21%. Further, the inhibition is 3.89% in assay [13]; -0.4% in [14]; 5.81% in assay [15]; 3.28% in assay [16]; 6.89% in assay [17]; 1.01% in assay [18]. Also, the inhibition in assay [19] is 1.93%; in assay [20] it was 2.68%.

With `CN1CCC(C(=O)Nc2n[nH]c3nnc(-c4ccccc4)cc23)CC1`, the inhibition in assay [1] was found to be 1.3%; in assay [2] it was 3.27%; in assay [3], 7.43%; in [4] it was 2.04%; in assay [5] it was 3.41%; in assay [6], 1.58%. Also, the inhibition in assay [7] turned out to be 3.98%; in assay [8], 2.42%; in assay [9], 3.15%; in assay [10], 0.86%; in assay [11] it was 1.86%; in [12], 3.01%. Moreover, the inhibition in assay [13] stood at 6.62%; in assay [14], 4.36%; in assay [15] it was 3.52%; in assay [16], 2.89%; in assay [17] it was 5.04%; in [18], 5.95%. Besides, the values for the inhibition in [19] and in [20] were 5.95% and 4.12%, respectively.
